Screening data as filed in PubChem BioAssay.
This is one part of a sample in which hits are shown more often than they occur.
Methyltransferases: Primary Screen for Target Class Profiling of Small Molecule Inhibitors of Methyltransferases | purified enzyme, MTase-Glo SAH luminescence; stronger effect = lower value | calls only at 40 µM | 25,000 tested, 3.9% active | AID 1745853, 2022; call rule not given here
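Each enzyme was reacted with SAM and its substrate, with compounds tested once at 40 uM; SAH formed was read by MTase-Glo luminescence.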
Starred values were filed as active, the others as inactive; i = inactive; + = active, no number; ! = not confirmed by another sample. % is set by controls: 0 for no effect and ±100 for the full control effect.

SMILES | Methyltransferases
COc1ccc(CCNc2nc3c(-c4ccccc4)nnn3c3ccccc23)cc1OC | i
CCCn1c(=O)c2ccc(C(=O)NCC(C)C)cc2n2c(=O)n(C(C)C(=O)c3ccc(C)c(C)c3)nc12 (stereo not given) | i
CN(C)CCNC(=O)c1cccn2c(=O)c3cc4ccccc4cc3nc12 | +
OC[C@H]1O[C@@H](Oc2cc(O)cc(/C=C/c3ccc(O)cc3)c2)[C@H](O)[C@@H](O)[C@@H]1O | +!
O=C(CCc1nnc2n(CCc3ccccc3)c(=O)c3ccccc3n12)NCc1ccccc1Cl | i
CC1=CC(=O)CC(C)(C)[C@@]1(O)CC[C@@H](C)O[C@@H]1O[C@H](CO)[C@@H](O)[C@H](O)[C@H]1O | i
COC(=O)c1cc2n(n1)CC(C)(C(=O)NC1CCC(C)CC1)N(c1cc(C)cc(C)c1)C2=O (stereo not given) | i
CC1=CC(=O)CC(C)(C)[C@H]1/C=C/C(CO)O[C@@H]1O[C@H](CO)[C@@H](O)[C@H](O)[C@H]1O (stereo not given in full) | i
COc1cc(OC)c(NC(=O)N2CCn3cccc3C2Cc2ccccc2)cc1Cl (stereo not given) | i
COC(=O)c1cc2n(n1)CC(C)(C(=O)NC1CCCCC1)N(c1ccc(Cl)cc1C)C2=O (stereo not given) | i
COc1cc2c(cc1OC)CN(C(=O)/C=C/c1c(-c3ccccc3)n(C)c3ncccc13)CC2 | +
OCC(O)c1cc2n(n1)CCN(Cc1ccccc1Cn1cccn1)C2 (stereo not given) | i
Cc1cnc(CC2CCN(C(=O)Nc3ccc4c(c3)OCCO4)C2)n1C1CC1 (stereo not given) | i
CCOc1cccc(C2c3cccn3-c3sc4c(c3CN2C(=O)Nc2ccc(OC)cc2OC)CCCC4)c1 (stereo not given) | i
CCc1cc2c(cc3n2CC(C)(C(=O)NC2CCCCC2)N(c2ccc(C)c(C)c2)C3=O)s1 (stereo not given) | i
CCOc1cc(OCC)c2c(-c3ccccc3)cc(=O)oc2c1 | +
Cc1ccc(CNC(=O)Cn2ccc3cc(S(=O)(=O)N4CCC(C)CC4)ccc32)o1 | i
CN1CCC(c2c[nH]c3ccc(NC(=O)c4ccc(F)cc4)cc23)CC1 | +
Cn1c(=O)c2ccc(C(=O)NC3CCCC3)cc2n2c(=O)n(Cc3c(F)cccc3Cl)nc12 | i
CCC(NC(C)C)C(O)c1ccc(O)c(O)c1 (stereo not given) | i
Cc1ccc(CNC(=O)C2(C)Cn3nc(C(=O)NCCN(C)C)cc3C(=O)N2C)cc1 (stereo not given) | i
COc1ccc(OC)c2c1cc1n2CC(C)(C(=O)NC2CCCCC2)N(Cc2ccccn2)C1=O (stereo not given) | +
CCOCCCN1C(=O)c2cc(-c3ccc(OC)c(OC)c3)nn2CC1(C)C(=O)NC1CCCCC1 (stereo not given) | i
CCCn1c(=O)c2ccc(C(=O)NC(C)C)cc2n2c(=O)n(CC(=O)Nc3ccc(Cl)cc3)nc12 | i
COCCCN1C(=O)c2cc3c(OC)ccc(OC)c3n2CC1(C)C(=O)NC1CCCCC1 (stereo not given) | +
SMILES | Methyltransferases
CC1CC(C)CN(S(=O)(=O)c2ccc3c(c2)oc(=O)n3CC(=O)N(C)Cc2ccco2)C1 (stereo not given) | i
CCC(C)C(=O)OC[C@H]1O[C@H](O[C@H]2O[C@H](CO)[C@@H](O)[C@H](O)[C@H]2O)[C@H](O)[C@@H](O)[C@@H]1O (stereo not given in full) | i
CCCn1c(=O)c2ccc(C(=O)NC(C)C)cc2n2c(SCC(=O)Nc3ccc(C)c(F)c3)nnc12 | i
CCOc1ccc(CNS(=O)(=O)c2ccc3[nH]c(=O)[nH]c3c2)cc1OC | i
COc1ccc(CN2C(=O)c3cc4sccc4n3CC2(C)C(=O)NC2CCCCCCC2)cc1 (stereo not given) | i
CCC(=O)N1CCN(c2ccc(-n3c(=O)ccc4cnc5ccc(-c6cnc7ccccc7c6)cc5c43)cc2C(F)(F)F)CC1 | i
Cc1c(OCC(F)(F)F)ccnc1CS(=O)c1nc2ccccc2[nH]1 (stereo not given) | +
CCCSCCCN1C(=O)c2cc(-c3ccc(CC)cc3)nn2CC1(C)C(=O)NC1CCCCC1 (stereo not given) | i
CCCCN1C(=O)c2ccc(-c3ccccc3)n2CC1(C)C(=O)NC1CCC(C)CC1 (stereo not given) | i
C[S+](CC[C@H](N)C(=O)[O-])C[C@H]1O[C@@H](n2cnc3c(N)ncnc32)[C@H](O)[C@@H]1O (stereo not given in full) | i
CCOc1cccc(C2c3cccn3-c3sc4c(c3CN2C(=O)Nc2ccc(F)cc2)CCCC4)c1 (stereo not given) | i
COc1ccc(C(=O)N(Cc2ccccc2)S(=O)(=O)c2ccc3c(c2)n(C)c(=O)n3C)cc1 | i
CCc1cccc(N2C(=O)c3ccccc3CC2(C)C(=O)NCc2ccccc2)c1 (stereo not given) | i
Cc1ccc(NC(=O)c2ncn3c2C(=O)N(C2CC2)C(C)(C(=O)NCc2ccc(F)cc2)C3)c(C)c1 (stereo not given) | i
COC(=O)c1ncn2c1C(=O)N(CCc1ccccc1)C(C)(C(=O)NC1CCCC1)C2 (stereo not given) | i
COC(=O)c1cc2n(n1)CC(C)(C(=O)NC1CCCCCC1)N(c1ccc(C)cc1C)C2=O (stereo not given) | i
CCCn1c(=O)c2ccc(C(=O)NC3CCCCC3)cc2n2c(=O)n(Cc3ccccc3Cl)nc12 | i
CN1C(=O)c2cc(C(=O)NCc3cccc(F)c3)nn2CC1(C)C(=O)NCc1ccc(F)cc1 (stereo not given) | i
CN(C)CCCN1c2ccccc2Sc2ccc(Cl)cc21 | i
CCN(CC)C(=O)c1ccc(Nc2nc(OCC3CCCCC3)c3[nH]cnc3n2)cc1 | +
COc1ccc(CN2C(=O)c3cc4ccccc4n3CC2(C)C(=O)NCc2ccccc2)cc1OC (stereo not given) | +
Cc1ccc(C)c(N2C(=O)c3cc(C(C)(C)C)nn3CC2(C)C(=O)NC2CCCCC2)c1 (stereo not given) | i
COc1cccc(CN2C(=O)c3cc4occc4n3CC2(C)C(=O)NC2CCCCC2C)c1 (stereo not given) | i
C=C1C(=O)OC2/C=C(\COC(C)=O)CC/C=C(\C=O)CC(OC(=O)CC(C)C)C12 (stereo not given) | i
CCC(C)NC(=O)c1ccc2c(=O)n(C)c3nn(Cc4cc(C)ccc4C)c(=O)n3c2c1 (stereo not given) | i
SMILES | Methyltransferases
CCCC1c2cccn2CCN1C(=O)Nc1ccccc1OC (stereo not given) | i
Nc1nc(-n2cc(C(=O)O)c(=O)c3cc(F)c(N4CC(O)C4)c(Cl)c32)c(F)cc1F | +
Cc1ccc(NC(=O)Cn2c(=O)oc3cc(S(=O)(=O)NC4CCCC4)ccc32)cc1 | i
Cn1cc(-c2cnc(Nc3cccnc3)c3c2CCO3)cn1 | i
O=C(OC[C@H]1O[C@H](O[C@]2(CO)O[C@H](CO)[C@@H](O)[C@@H]2O)[C@H](O)[C@@H](O)[C@@H]1O)c1ccc(O)cc1 | i
Cc1ccc(N2C(=O)c3cc4sccc4n3CC2(C)C(=O)NC2CCCCCC2)cc1C (stereo not given) | i
CC(C)NC(=O)c1sc(=S)n2c1[nH]c(=O)c1ccc(C(=O)NC(C)CCc3ccccc3)cc12 (stereo not given) | i
CC(C)C1c2cccn2CCN1C(=O)Nc1ccc(F)c(Cl)c1 (stereo not given) | i
